Assay results from PubChem BioAssay (NCATS).
Records with an inconclusive call do not appear. A call without a number means that no potency is given here. The source made the active and inactive calls. The call rests on the fitted dose curve; in most records, active means well fitted inhibition curve with a large enough effect; inconclusive means small, poorly fitted or top-dose-only effect; inactive means flat fitted curve, though single readings scatter.

experiment: BET inhibitor-based combinations targeting novel dependencies in MECOM-rearranged (r) AML: AML-191 cell line (AID 2202236; further: nearly all actives have a fitted effect of over 35% in size); settings: AML-191 viability, CellTiter-Glo luminescence, 48 h; series mostly up to 46 µM
Summary of the method: (§1)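 Here, 11-point titrations of each agent were applied to 500 seeded cells and incubated 48 hr; CellTiter-Glo signal, scaled against DMSO and empty wells, was integrated as AUC, then Z-scored within the individual line.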
Potency means the concentration at half of the fitted maximal effect.

Row | Compound | Potency
1 | CC(C)[C@]12O[C@H]1[C@@H]1O[C@@]13[C@@]1(C)CCC4=C(COC4=O)[C@@H]1C[C@@H]1O[C@@]13C2=O | 83.3 nM (active)
2 | C[C@@H]1O[C@@H](O[C@@H]2C=C3CC[C@@H]4[C@H](CC[C@]5(C)[C@@H](c6ccc(=O)oc6)CC[C@]45O)[C@@]3(C)CC2)[C@H](O)[C@H](O)[C@H]1O | 18.6 nM (active)
3 | C[C@]12CC[C@H]3[C@@H](CC[C@@]45O[C@@H]4C(O)=C(C#N)C[C@]35C)[C@@H]1CC[C@@H]2O | inactive
4 | CO[C@H]1CCC(O[C@H]2C[C@H]([C@]3(C)CC[C@]4(C[C@H](O)[C@@H](C)[C@@H]([C@@H](C)/C=C(\C)C(=O)[C@H](C)C[C@H](C)C(=O)O)O4)O3)O[C@]3(O[C@@H]([C@H]4O[C@@](O)(CO)[C@H](C)C[C@@H]4C)C[C@@H]3C)[C@@H]2C)O[C@@H]1C (some centres not stated) | 1660 nM (active)
5 | CCCCCCC(C)(C)c1cc(O)c2c(c1)OC(C)(C)C1CC=C(CO)C[C@H]21 (some centres not stated) | 18600 nM (active)
6 | CC1(C)C(=O)N(c2ccc(C#N)c(C(F)(F)F)c2)C(=S)N1Cc1ccc(-c2cn[nH]n2)cc1 | 18600 nM (active)
7 | CC(=O)OC[C@H]1O[C@@H]([S-])[C@H](OC(C)=O)[C@@H](OC(C)=O)[C@@H]1OC(C)=O.CC[PH+](CC)CC.[Au] | 1050 nM (active)
8 | COc1cc(C(=O)N2CC[C@@H](O)[C@@H](N)C2)cc2nc(-c3cc4ccccc4n3CC3CC3)n(C)c12 | inactive
9 | COC(=O)[C@]12CCC(C)(C)C[C@H]1[C@H]1C(=O)C=C3[C@@]4(C)C=C(C#N)C(=O)C(C)(C)[C@@H]4CC[C@@]3(C)[C@]1(C)CC2 | 1860 nM (active)
10 | O=P1(NCCCl)OCCCN1CCCl (configuration not stated) | inactive
11 | Cc1[nH]ncc1-c1cc2nc([C@@H]3CC4CCN3CC4)[nH]c(=O)c2s1 | 8330 nM (active)
12 | O=S(=O)(F)Cc1ccccc1 | inactive

experiment: BET inhibitor-based combinations targeting novel dependencies in MECOM-rearranged (r) AML: AML-194 cell line (AID 2202237; further: nearly all actives have a fitted effect of over 40% in size); settings: AML-194 (MECOM-r AML) viability, CellTiter-Glo, 48 h; series mostly up to 46 µM
Summary of the method: as §1

Row | Compound | Potency
13 | CN1C(=O)COc2c(C(=O)NC3CN4CCC3CC4)cc(Cl)cc21 (configuration not stated) | inactive
14 | Cn1c(COP(=O)(NCCBr)NCCBr)cnc1[N+](=O)[O-] | inactive
15 | N[C@@H]1C[C@H]1c1ccccc1 | inactive
16 | N#CC(O[C@@H]1O[C@H](CO[C@@H]2O[C@H](CO)[C@@H](O)[C@H](O)[C@H]2O)[C@@H](O)[C@H](O)[C@H]1O)c1ccccc1 (some centres not stated) | inactive
17 | C[C@]12COC(=O)C[C@@H]1CC[C@@H]1[C@@H]2CC[C@@]2(C)[C@H]1CC[C@]2(C)O | inactive
18 | O=c1cccc2n1CC1CNC[C@H]2C1 | inactive
19 | C/C(O)=C(\C#N)C(=O)Nc1cc(Br)ccc1Br | inactive
20 | C[C@H]1[C@H](O)[C@@H](C)/C=C/C=C/CC/C=C/C=C/C=C/C=C/[C@H](O[C@@H]2O[C@H](C)[C@@H](O)[C@H](N)[C@@H]2O)C[C@@H]2O[C@](O)(C[C@@H](O)[C@H](O)CC[C@@H](O)C[C@@H](O)C[C@@H](O)CC(=O)O[C@H]1C)C[C@H](O)[C@H]2C(=O)O | inactive
21 | COc1cc(C)[nH]c(=O)c1CNC(=O)c1c(C)n([C@H](C)C2CCN(CC(F)(F)F)CC2)c2ccccc12 | inactive
22 | Cc1c(N)nc([C@H](CC(N)=O)NC[C@@H](N)C(N)=O)nc1C(=O)N[C@H](C(=O)N[C@@H](C)[C@H](O)[C@@H](C)C(=O)N[C@@H](C(=O)NCCc1nc(-c2nc(C(=O)NCCC[S+](C)C)cs2)cs1)[C@@H](C)O)C(O[C@H]1O[C@H](CO)[C@H](O)[C@@H](O)[C@H]1O[C@H]1O[C@H](CO)[C@@H](O)[C@H](OC(N)=O)[C@@H]1O)c1cnc[nH]1 (some centres not stated) | inactive
23 | CC(C)C[C@H](CN)CC(=O)O | inactive
24 | C/C=C(\C)C(=O)N[C@@H](c1ccccc1)[C@@H](O)C(=O)O[C@H]1C[C@@]2(O)[C@@H](OC(=O)c3ccccc3)[C@@H]3[C@]4(OC(C)=O)CO[C@@H]4C[C@H](O)[C@@]3(C)C(=O)[C@H](OC(C)=O)C(=C1C)C2(C)C | 74.2 nM (active)
25 | CC(C)[C@]12O[C@H]1[C@@H]1O[C@@]13[C@@]1(C)CCC4=C(COC4=O)[C@@H]1C[C@@H]1O[C@@]13C2=O | 332 nM (active)
26 | C[C@@H]1O[C@@H](O[C@@H]2C=C3CC[C@@H]4[C@H](CC[C@]5(C)[C@@H](c6ccc(=O)oc6)CC[C@]45O)[C@@]3(C)CC2)[C@H](O)[C@H](O)[C@H]1O | 14.8 nM (active)
27 | C[C@]12CC[C@H]3[C@@H](CC[C@@]45O[C@@H]4C(O)=C(C#N)C[C@]35C)[C@@H]1CC[C@@H]2O | inactive
